Data: PubChem BioAssay AID1159580 (chemical genetic matrix, 2015)
Several values for one entry are separate records, joined by “and”; a condition that tells them apart may be missing. Equal entries are not always repeated. In all, about 5,500 compounds went through this assay and about 2,000 (36%) were called active. Roughly 18% stayed inconclusive and do not appear here. No stated cut-off is given here; in the data, active means normalized growth mostly below about 0.91 (no sharp cut-off); inconclusive means no clear call, values can overlap the other calls; inactive means mostly above about 0.92. This is one part of the list.

Test: chemical genetic growth profiling, strain panel (AID 1159580);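 further: tested at 20 µM; growth read once vehicle control cultures reached saturation at 30 °C; 1 = growth at the plate median or of vehicle wells; lower values mean less growth of the strain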
Settings: growth OD

Measured: normalized growth

O=C(O)CC[N+](=O)[O-]
inactive: S. cerevisiae deletion strains, locus YJR075W, strain HOC1, hits give low values 0.987 | S. cerevisiae deletion strains, locus YKL009W, strain mrt4, hits give low values 0.971 | S. cerevisiae deletion strains, locus YKL068W, hits give low values 0.978 | S. cerevisiae deletion strains, locus YKL085W, strain MDH1 (second series), hits give low values 1.01 | S. cerevisiae deletion strains, locus YKL085W, strain MDH1, hits give low values 1.01 | S. cerevisiae deletion strains, locus YKL160W, strain elf1, hits give low values 1 | S. cerevisiae deletion strains, locus YKL190W, strain CNB1, hits give low values 0.986 | S. cerevisiae deletion strains, locus YKR001C, strain vps1, hits give low values 0.982 | S. cerevisiae deletion strains, locus YKR026C, strain gcn3, hits give low values 1 | S. cerevisiae deletion strains, locus YKR091W, strain srl3, hits give low values 0.993 | S. cerevisiae deletion strains, locus YLL001W, strain dnm1, hits give low values 0.981 | S. cerevisiae deletion strains, locus YLL026W, hits give low values 1.01 | S. cerevisiae deletion strains, locus YLL041C, strain sdh2, hits give low values 1 | S. cerevisiae deletion strains, locus YLR027C, strain aat2, hits give low values 1.01 | S. cerevisiae deletion strains, locus YLR039C, strain RIC1, hits give low values 0.903 | S. cerevisiae deletion strains, locus YLR058C, strain SHM2, hits give low values 0.991 | S. cerevisiae deletion strains, locus YLR102C, strain apc9, hits give low values 0.979 | S. cerevisiae deletion strains, locus YLR113W, strain HOG1, hits give low values 1.02 | S. cerevisiae deletion strains, locus YLR221C, strain rsa3, hits give low values 1.03 | S. cerevisiae deletion strains, locus YLR258W, strain gsy2, hits give low values 1.03 | S. cerevisiae deletion strains, locus YLR262C, strain YPT6 (second series), hits give low values 0.989 | S. cerevisiae deletion strains, locus YLR262C, strain YPT6, hits give low values 0.908 | S. cerevisiae deletion strains, locus YLR268W, strain sec22, hits give low values 0.988 | S. cerevisiae deletion strains, locus YLR320W, strain mms22, hits give low values 1.03 | S. cerevisiae deletion strains, locus YLR330W, strain CHS5, hits give low values 0.982 | S. cerevisiae deletion strains, locus YLR342W, strain FKS1 (second series), hits give low values 0.998 | S. cerevisiae deletion strains, locus YLR342W, strain FKS1, hits give low values 1.01 | S. cerevisiae deletion strains, locus YLR357W, strain rsc2, hits give low values 0.993 | S. cerevisiae deletion strains, locus YLR370C, strain arc18, hits give low values 1 | S. cerevisiae deletion strains, locus YLR371W, strain rom2, hits give low values 0.969 | S. cerevisiae deletion strains, locus YLR384C, strain iki3, hits give low values 0.988 | S. cerevisiae deletion strains, locus YLR418C, strain cdc73, hits give low values 1 | S. cerevisiae deletion strains, locus YML016C, strain PPZ1, hits give low values 0.993 | S. cerevisiae deletion strains, locus YML032C, strain rad52, hits give low values 0.973 | S. cerevisiae deletion strains, locus YML120C, strain ndi1, hits give low values 0.999 | S. cerevisiae deletion strains, locus YML124C, strain tub3, hits give low values 0.98 | S. cerevisiae deletion strains, locus YMR058W, strain fet3, hits give low values 1.03 | S. cerevisiae deletion strains, locus YMR078C, strain ctf18, hits give low values 0.976 | S. cerevisiae deletion strains, locus YMR125W, strain sto1, hits give low values 0.988 | S. cerevisiae deletion strains, locus YMR129W, hits give low values 0.996 | S. cerevisiae deletion strains, locus YMR205C, strain PFK2, hits give low values 0.983 | S. cerevisiae deletion strains, locus YMR223W, strain ubp8, hits give low values 0.977 | S. cerevisiae deletion strains, locus YMR231W, strain pep5, hits give low values 0.986 | S. cerevisiae deletion strains, locus YMR263W, strain SAP30, hits give low values 0.985 and 1 | S. cerevisiae deletion strains, locus YMR307W, strain GAS1, hits give low values 0.924 | S. cerevisiae deletion strains, locus YNL067W, strain RPL9B, hits give low values 0.991 | S. cerevisiae deletion strains, locus YNL071W, strain lat1, hits give low values 1.01 | S. cerevisiae deletion strains, locus YNL128W, strain TEP1, hits give low values 0.981 | S. cerevisiae deletion strains, locus YNL153C, strain GIM3, hits give low values 0.994 | S. cerevisiae deletion strains, locus YNL175C, strain NOP13, hits give low values 0.992 | S. cerevisiae deletion strains, locus YNL183C, strain NPR1, hits give low values 0.953 | S. cerevisiae deletion strains, locus YNL197C, strain WHI3, hits give low values 1.01 | S. cerevisiae deletion strains, locus YNL209W, strain ssb2, hits give low values 1.01 | S. cerevisiae deletion strains, locus YNL224C, strain SQS1, hits give low values 0.992 | S. cerevisiae deletion strains, locus YNL233W, strain BNI4, hits give low values 1 | S. cerevisiae deletion strains, locus YNL248C, strain rpa49, hits give low values 0.996 | S. cerevisiae deletion strains, locus YNL250W, strain rad50, hits give low values 0.978 | S. cerevisiae deletion strains, locus YNL271C, strain bni1, hits give low values 0.974 | S. cerevisiae deletion strains, locus YNL298W, strain CLA4, hits give low values 0.98 | S. cerevisiae deletion strains, locus YNL307C, strain MCK1, hits give low values 0.982 | S. cerevisiae deletion strains, locus YNL322C, strain KRE1 (second series), hits give low values 0.989 | S. cerevisiae deletion strains, locus YNL322C, strain KRE1, hits give low values 0.987 and 1.01 | S. cerevisiae deletion strains, locus YNR049C, strain mso1, hits give low values 1 | S. cerevisiae deletion strains, locus YNR052C, strain pop2, hits give low values 0.979 | S. cerevisiae deletion strains, locus YOL006C, strain TOP1, hits give low values 1.01 | S. cerevisiae deletion strains, locus YOL012C, strain htz1 0.756 | S. cerevisiae deletion strains, locus YOL147C, strain pex11, hits give low values 0.985 | S. cerevisiae deletion strains, locus YOR001W, strain rrp6, hits give low values 1.03 | S. cerevisiae deletion strains, locus YOR061W, strain CKA2, hits give low values 0.992 | S. cerevisiae deletion strains, locus YOR069W, strain VPS5, hits give low values 0.99 | S. cerevisiae deletion strains, locus YOR070C, strain gyp1, hits give low values 0.999 | S. cerevisiae deletion strains, locus YOR080W, strain dia2, hits give low values 1 | S. cerevisiae deletion strains, locus YOR083W, strain WHI5 (second series), hits give low values 0.995 | S. cerevisiae deletion strains, locus YOR083W, strain WHI5, hits give low values 0.999 | S. cerevisiae deletion strains, locus YOR106W, strain vam3, hits give low values 0.99 | S. cerevisiae deletion strains, locus YOR136W, strain idh2, hits give low values 0.986 | S. cerevisiae deletion strains, locus YOR144C, strain elg1, hits give low values 0.97 | S. cerevisiae deletion strains, locus YOR184W, strain ser1, hits give low values 0.968 | S. cerevisiae deletion strains, locus YOR231W, strain MKK1, hits give low values 0.971 | S. cerevisiae deletion strains, locus YOR265W, strain rbl2, hits give low values 0.997 | S. cerevisiae deletion strains, locus YOR270C, strain vph1, hits give low values 1.04 | S. cerevisiae deletion strains, locus YOR290C, strain snf2, hits give low values 0.982 | S. cerevisiae deletion strains, locus YOR316C, strain cot1, hits give low values 0.989 | S. cerevisiae deletion strains, locus YPL051W, strain arl3, hits give low values 1.03 | S. cerevisiae deletion strains, locus YPL055C, strain LGE1, hits give low values 0.972 and 1.02 | S. cerevisiae deletion strains, locus YPL078C, strain atp4, hits give low values 0.981 | S. cerevisiae deletion strains, locus YPL106C, strain sse1, hits give low values 1.04 | S. cerevisiae deletion strains, locus YPL240C, strain hsp82, hits give low values 1.01 | S. cerevisiae deletion strains, locus YPL241C, strain CIN2, hits give low values 0.941 | S. cerevisiae deletion strains, locus YPL256C, strain CLN2, hits give low values 0.991 | S. cerevisiae deletion strains, locus YPR119W, strain clb2, hits give low values 0.993 | S. cerevisiae deletion strains, locus YPR141C, strain kar3, hits give low values 0.979 | S. cerevisiae deletion strains, locus YPR163C, strain tif3, hits give low values 0.986 | S. cerevisiae deletion strains, locus YPR167C, strain met16, hits give low values 0.996 | S. cerevisiae deletion strains, strain wtn01, hits give low values 1.01 | S. cerevisiae strains, strain wild type, hits give low values 0.999
